Reference: PubChem BioAssay (EPA / NIEHS)
Several values for one entry are separate records, joined by “and”; a condition that tells them apart may be missing. Identical values can stand only once. Activity calls are given as the source filed them. How the source made its calls: active means hit-call score of the fitted dose curve at least 0.9, where 1 is the maximum; inactive means score below 0.9.

Columns and labels:
[1] = read-out: Tissue Factor, F3 (gene 2152); assay: BSK_CASM3C_TissueFactor: BioMAP Diversity Plus: CASM3C Assay for Tissue Factor Biomarker Activity (AID 2283052); conditions: primary human coronary artery smooth muscle cells; actives raise or lower the signal;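 further: cell surface tissue factor protein level read by ELISA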
[2] = read-out: Interferon-gamma inducible Protein 10 (IP10), CXCL10 (gene 3627); assay: BSK_hDFCGF_IP10: BioMAP Diversity Plus: hDFCGF Assay for Interferon-gamma inducible Protein 10 (IP10) Biomarker Activity (AID 2283053); conditions: primary human foreskin fibroblasts; actives raise or lower the signal
Outline: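 Chemical-treated human skin fibroblasts (primary) were sampled at 24 h for IP-10 by ELISA. Both increases and decreases relative to DMSO were scored.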

[3] = read-out: Urokinase-type plasminogen activator receptor (uPAR), PLAUR (gene 5329); assay: BSK_CASM3C_uPAR: BioMAP Diversity Plus: CASM3C Assay for Urokinase-type plasminogen activator receptor (uPAR) Biomarker Activity (AID 2283054); conditions: primary human coronary artery smooth muscle cells; actives raise or lower the signal;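 further: cell-surface uPAR protein level quantified by ELISA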
[4] = read-out: Vascular cell adhesion molecule 1 (VCAM1), VCAM1 (gene 7412); assay: BSK_CASM3C_VCAM1: BioMAP Diversity Plus: CASM3C Assay for Vascular cell adhesion molecule 1 (VCAM1) Biomarker Activity (AID 2283055); conditions: primary human coronary artery smooth muscle cells; actives raise or lower the signal;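 further: VCAM-1 protein level quantified by ELISA on the cells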
[5] = read-out: Collagen III, COL3A1 (gene 1281); assay: BSK_hDFCGF_CollagenIII: BioMAP Diversity Plus: hDFCGF Assay for Collagen III Biomarker Activity (AID 2283056); conditions: primary human foreskin fibroblasts; actives raise or lower the signal
Outline: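 Cells: human foreskin fibroblasts, primary. Dosing followed by 24 h incubation, then ELISA for collagen III. Both increases and decreases scored relative to DMSO.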

[6] = read-out: Epidermal growth factor receptor (EGFR), EGFR (gene 1956); assay: BSK_hDFCGF_EGFR: BioMAP Diversity Plus: hDFCGF Assay for Epidermal growth factor receptor (EGFR) Biomarker Activity (AID 2283057); conditions: primary human foreskin fibroblasts; actives raise or lower the signal
Outline: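 Cell-based multiplexed assay in primary human foreskin fibroblasts. EGFR is read by ELISA 24 h after treatment and compared with DMSO controls.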

[7] = read-out: Interleukin-8 (IL8), CXCL8 (gene 3576); assay: BSK_hDFCGF_IL8: BioMAP Diversity Plus: hDFCGF Assay for Interleukin-8 (IL8) Biomarker Activity (AID 2283058); conditions: primary human foreskin fibroblasts; actives raise or lower the signal
Outline: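 IL-8 levels from compound-treated primary human fibroblasts were read by ELISA at 24 h, with DMSO serving as baseline for bidirectional fitting.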

[8] = BSK_hDFCGF_Proliferation: Cell Proliferation Assessment in the BioMAP Diversity Plus: hDFCGF Assay (AID 2283059); conditions: primary human foreskin fibroblasts;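 further: curves fitted for both rise and fall of signal versus DMSO baseline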
Outline: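 Sub-confluent human foreskin fibroblast cultures receive test chemical […]. Relative cell number is quantified by sulforhodamine B staining (0.1%, after 10% TCA fixation) at 560 nm, with bidirectional fitting referenced to DMSO.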

[9] = read-out: Macrophage colony-stimulating factor (MCSF), CSF1 (gene 1435); assay: BSK_hDFCGF_MCSF: BioMAP Diversity Plus: hDFCGF Assay for Macrophage colony-stimulating factor (MCSF) Biomarker Activity (AID 2283060); conditions: primary human foreskin fibroblasts; actives raise or lower the signal
Outline: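 M-CSF levels, determined by ELISA, are taken at 24 h after dosing human skin fibroblasts. Responses in either direction are fitted with DMSO serving as the baseline.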

[10] = read-out: TIMP metallopeptidase inhibitor 1 (TIMP1), TIMP1 (gene 7076); assay: BSK_hDFCGF_TIMP1: BioMAP Diversity Plus: hDFCGF Assay for TIMP metallopeptidase inhibitor 1 (TIMP1) Biomarker Activity (AID 2283062); conditions: primary human foreskin fibroblasts; actives raise or lower the signal
Outline: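 Fibroblasts from human foreskin are treated with test chemical and harvested at 24 h. TIMP-1 is quantified by ELISA, and gain or loss of signal is scored against DMSO.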

[11] = read-out: Matrix Metallopeptidase 1 (MMP1), MMP1 (gene 4312); assay: BSK_hDFCGF_MMP1: BioMAP Diversity Plus: hDFCGF Assay for Matrix Metallopeptidase 1 (MMP1) Biomarker Activity (AID 2283064); conditions: primary human foreskin fibroblasts; actives raise or lower the signal
Outline: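 MMP1 levels quantified by ELISA 24 h after dosing human dermal fibroblast cultures, with parallel SRB total-protein staining for overt cytotoxicity. Data fitted in both directions against DMSO baseline.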

[12] = read-out: Vascular cell adhesion molecule 1 (VCAM1), VCAM1 (gene 7412); assay: BSK_hDFCGF_VCAM1: BioMAP Diversity Plus: hDFCGF Assay for Vascular cell adhesion molecule 1 (VCAM1) Biomarker Activity (AID 2283065); conditions: primary human foreskin fibroblasts; actives raise or lower the signal;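 on AC50: VCAM-1 protein level quantified by ELISA after 24 h chemical exposure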
Outline: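 Cells are dosed, cultured for 24 h, then VCAM-1 is quantified by ELISA; signal increases and decreases are both fitted relative to DMSO.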

[13] = read-out: Plasminogen activator inhibitor-1 (PAI1), SERPINE1 (gene 5054); assay: BSK_hDFCGF_PAI1: BioMAP Diversity Plus: hDFCGF Assay for Plasminogen activator inhibitor-1 (PAI1) Biomarker Activity (AID 2283066); conditions: primary human foreskin fibroblasts; actives raise or lower the signal
Outline: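 Human skin fibroblast cultures receive chemical for 24 h before PAI-1 is measured by ELISA; signal changes are fitted bidirectionally against DMSO-treated wells.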

[14] = read-out: Intercellular Adhesion Molecule 1 (ICAM1), ICAM1 (gene 3383); assay: BSK_KF3CT_ICAM1: BioMAP Diversity Plus: KF3CT Assay for Intercellular Adhesion Molecule 1 (ICAM1) Biomarker Activity (AID 2283067); conditions: primary human keratinocytes with fibroblasts; actives raise or lower the signal
Outline: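 Dose the keratinocyte/fibroblast co-culture, wait 24 h, measure ICAM-1 by ELISA, then fit increases or decreases against DMSO. Cytotoxicity is checked in parallel cultures by SRB total-protein staining.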

[15] = BSK_KF3CT_SRB: Viability Assessment in the BioMAP Diversity Plus: KF3CT Assay (AID 2283069); conditions: primary human keratinocytes with fibroblasts;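 further: total protein by sulforhodamine B staining as a cytotoxicity measure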
Outline: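 Cytotoxicity was gauged by SRB staining (0.1% SRB, 10% TCA fixation, 560 nm) of parallel cultures at 24 h. The cells were primary human skin keratinocytes co-cultured with fibroblasts, and activity was fitted in both directions against DMSO.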

[16] = read-out: Interleukin-1 alpha (IL1a), IL1A (gene 3552); assay: BSK_KF3CT_IL1a: BioMAP Diversity Plus: KF3CT Assay for Interleukin-1 alpha (IL1a) Biomarker Activity (AID 2283070); conditions: primary human keratinocytes with fibroblasts; actives raise or lower the signal
Outline: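 IL-1a was detected by ELISA 24 h after chemical treatment of a co-culture of human skin keratinocytes and foreskin fibroblasts. Gain or loss of signal was fitted against the DMSO baseline.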

[17] = read-out: TIMP metallopeptidase inhibitor 2 (TIMP2), TIMP2 (gene 7077); assay: BSK_KF3CT_TIMP2: BioMAP Diversity Plus: KF3CT Assay for TIMP metallopeptidase inhibitor 2 (TIMP2) Biomarker Activity (AID 2283071); conditions: primary human keratinocytes with fibroblasts; actives raise or lower the signal
Outline: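 Measurements come from ELISA detection of TIMP-2 at 24 hours in a dosed human keratinocyte and foreskin fibroblast co-culture. DMSO serves as negative control and baseline.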

Measured: AC50

CCC(=O)OCc1ccccc1
not listed: [16] | [17]
inactive: all other assays above

Cc1ccc2n[nH]nc2c1
inactive: all assays above

CNC[C@H](O)c1cccc(O)c1
not listed: [16]
inactive: all other assays above

Cc1cc(C2(c3cc(C)c(O)cc3C)OS(=O)(=O)c3ccccc32)c(C)cc1O
active: [13] 20 µM and 4.95 µM
not listed: [16] | [17]
inactive: all other assays above

CC(C)c1ccc(C(C)C)cc1
active: [1] 35.5 µM | [3] 20 µM | [4] 32.6 µM | [8] 33.4 µM | [13] 36.2 µM
not listed: [16] | [17]
inactive: all other assays above

CC(C)(COC(=O)c1ccccc1)COC(=O)c1ccccc1
active: [5] 16.7 µM | [8] 32.1 µM | [9] 20 µM | [10] 34.3 µM | [12] 16.1 µM | [13] 32.9 µM
not listed: [17]
inactive: all other assays above

O=[N+]([O-])c1cc(C(F)(F)F)ccc1Cl
active: [8] 0.0171 µM
not listed: [17]
inactive: all other assays above

OC1OC[C@@H](O)[C@H](O)[C@H]1O (stereo partly drawn)
not listed: [16]
inactive: all other assays above

Nc1cc([N+](=O)[O-])ccc1O
active: [8] 20 µM and 10.8 µM
not listed: [17]
inactive: all other assays above

CCCCCCCCC=O
not listed: [16] | [17]
inactive: all other assays above

C=C[Si](OCC)(OCC)OCC
active: [8] 29.2 µM
not listed: [16] | [17]
inactive: all other assays above

C=CCOC(=O)CCC1CCCCC1
active: [8] 30.8 µM and 37.8 µM
not listed: [16]
inactive: all other assays above
